Here are results for twelve compounds from PubChem BioAssay (Tox21).

Test [1] can be described thus: qHTS assay to identify small molecule agonists of the androgen receptor (AR) signaling pathway in the presence of an antagonist - cell viability counter screen (AID 1259379).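 For activity change, negative = cytotoxicity: MDA-kb2 human breast cancer cells carrying an MMTV luciferase reporter; series mostly up to about 92 µM.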 Note: nearly all actives have a fitted effect of over 25% in size. Note: potency is the fitted concentration of half-maximal effect. In short, it runs like this:
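Cytotoxicity counter-screen run in the same wells as the nilutamide-challenged (3.0 µM final) AR agonist assay in MDA-kb2 cells. Compounds tested at 15 concentrations for 16 h, 37 °C without CO2; CellTiter-Fluor fluorescence read.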
For orientation: In qHTS, concentration-response curves come from the screen itself.

A short description of test [2]: qHTS assay to identify small molecule antagonists of the estrogen receptor beta (ER-beta) signaling pathway - cell viability counter screen (AID 1259382).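 For activity change, negative = cytotoxicity: HEK293T cells carrying ER-beta-UAS-bla reporter stimulated with estradiol; series mostly up to about 92 µM.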 Note: nearly all actives have a fitted effect of over 55% in size. Note: potency is the fitted concentration of half-maximal effect. In short, it runs like this: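 Cytotoxicity was measured in the same wells by CellTiter-Glo luminescence after 30 min at room temperature. Cells were ER-beta-bla HEK293T in charcoal-stripped serum, given compound together with 1 nM E2 and incubated 16 h at 37C.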

In test [3] the target is Estrogen receptor (Homo sapiens) (UniProt P03372). In words: qHTS assay to identify small molecule agonists of the estrogen receptor alpha (ER-alpha) signaling pathway in the presence of an antagonist (AID 1259383; calls by dose curve; note: top concentration of the series differs between compounds; nearly all actives have a fitted effect of over 15% in size). In short, it runs like this:
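Agonist-mode confirmation run in the presence of 10.0nM (final) ICI-182,780 antagonist. The reporter was ERE-driven luciferase in VM7Luc4E2 cells, grown in charcoal-stripped serum. Cells were exposed to 15-concentration compound series for 22hr, then ONE-Glo luminescence was read.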

Test [4] can be described thus: qHTS assay to identify small molecule agonists or antagonists of the thyroid stimulating hormone receptor (TSHR) signaling pathway - wild type cell line counter screen (AID 1259384; calls by dose curve). In short, it runs like this:
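Wild-type Hek293 cells, 800/well, 18 h at 37C, then compound with Ro20-1724 for 30 min RT. cAMP by HTRF (cAMP-d2/anti-cAMP cryptate), 1 h RT, fluorescence read. 15 concentrations, triplicates.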

The target of test [5] is Thyrotropin receptor (Homo sapiens) (UniProt P16473). In words: qHTS assay to identify small molecule antagonists of the thyroid stimulating hormone receptor (TSHR) signaling pathway (AID 1259385; calls by dose curve; note: nearly all actives have a fitted effect of over 20% in size). In short, it runs like this: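 TSHR-HEK293 cells (800/well) plated 18 h, then compounds with Ro20-1724 and TSH at 1.5 ng/mL final, 30 min at room temperature. cAMP quantified by HTRF (cAMP-d2/anti-cAMP-cryptate, 1 h); 15 concentrations in triplicate.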
Sequence of Thyrotropin receptor (Homo sapiens) (P16473 whole entry, looked up): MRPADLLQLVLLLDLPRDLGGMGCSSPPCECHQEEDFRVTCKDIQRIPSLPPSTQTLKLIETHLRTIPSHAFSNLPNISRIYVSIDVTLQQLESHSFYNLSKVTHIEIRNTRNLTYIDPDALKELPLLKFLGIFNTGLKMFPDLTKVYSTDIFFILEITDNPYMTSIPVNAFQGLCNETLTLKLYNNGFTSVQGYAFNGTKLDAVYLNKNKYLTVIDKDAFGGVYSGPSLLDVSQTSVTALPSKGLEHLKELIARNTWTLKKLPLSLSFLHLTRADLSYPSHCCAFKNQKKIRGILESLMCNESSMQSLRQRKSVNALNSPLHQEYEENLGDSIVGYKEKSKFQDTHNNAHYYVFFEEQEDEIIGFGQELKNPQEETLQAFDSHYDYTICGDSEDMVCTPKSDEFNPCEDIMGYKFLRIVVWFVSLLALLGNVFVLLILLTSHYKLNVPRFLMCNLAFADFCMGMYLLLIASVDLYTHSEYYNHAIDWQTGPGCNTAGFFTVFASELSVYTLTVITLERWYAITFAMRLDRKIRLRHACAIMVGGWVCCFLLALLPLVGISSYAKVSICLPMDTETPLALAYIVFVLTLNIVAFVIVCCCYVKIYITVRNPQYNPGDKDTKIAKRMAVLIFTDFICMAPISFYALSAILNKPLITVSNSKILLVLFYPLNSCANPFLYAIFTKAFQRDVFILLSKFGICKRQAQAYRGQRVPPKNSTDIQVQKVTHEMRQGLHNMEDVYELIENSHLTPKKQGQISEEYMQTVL

The nature of test [6]: qHTS assay to identify small molecule agonists of the progesterone receptor (PR) signaling pathway - cell viability counter screen (AID 1346799; calls by dose curve; note: nearly all actives have a fitted effect of over 45% in size). In short, it runs like this:
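Cells (PR-UAS-bla HEK293T) are plated at 3,000/well in 2% charcoal-stripped FBS medium, rested 6 hr, dosed and incubated 16 hr at 37C. CellTiter-Glo is then added and luminescence measured after 30 min at room temperature.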

Test [7] is described as follows: qHTS assay to identify small molecule antagonists of the TGF-beta/Smad signaling pathway - cell viability counter screen (AID 1346824). Note: nearly all actives have a fitted effect of over 50% in size. Note: potency is the fitted concentration of half-maximal effect. In short, it runs like this: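 SBE-bla HEK 293T cells, incubated overnight, then compound plus 0.25 ng/mL TGF-beta1 (stock added) for 5 hr at 37 C. Viability was read in the same wells by CellTiter-Glo luminescence after 30 min at room temperature.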

A short description of test [8]: qHTS assay to identify small molecule agonists of the TGF-beta/Smad signaling pathway - cell viability counter screen (AID 1346829). For activity change, negative = cytotoxicity: top concentration of the series differs between compounds. Note: nearly all actives have a fitted effect of over 45% in size. Note: potency is the fitted concentration of half-maximal effect. In short, it runs like this:
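In parallel with the Smad reporter read, viability of HEK 293T cells stably carrying SBE-bla is quantified by ATP luminescence following 5 hr compound treatment.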

Test [9] can be described thus: qHTS assay to identify small molecule agonists of the TGF-beta/Smad signaling pathway (AID 1346859; active = well fitted activation curve with a large enough effect in the signal ratio in the repeat runs, not every such curve was filed as active; the % refers to the signal ratio; note: series mostly up to about 77 µM). In short, it runs like this:
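Reporter line: HEK 293T with stably integrated SBE-controlled beta-lactamase. Compound exposure lasts 5 hr at 37 C and 5% CO2; substrate loading follows for 2 hr at room temperature, with emission read at 460 and 530 nm.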

Test [10] has as its target Thyrotropin-releasing hormone receptor (Homo sapiens) (UniProt P34981). In words: qHTS assay to identify small molecule antagonists of the thyrotropin-releasing hormone receptor (TRHR) signaling pathway (AID 1346877; active = well fitted inhibition curve with a large enough effect in the repeat runs, not every such curve was filed as active; note: series mostly up to about 51 µM). In short, it runs like this: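 Antagonist mode: after a 5 min room-temperature compound exposure, cells were stimulated with 1 nM (final) TRH. Dye-loaded TRHR-HEK293 cells were used, and calcium-dependent fluorescence was followed for 3 min, with 15-point titrations run in triplicate.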

For test [11] the target is unchanged. In words: qHTS assay to identify small molecule agonists of the thyrotropin-releasing hormone receptor (TRHR) signaling pathway (AID 1346891; calls by dose curve;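 note: HEK293 cells expressing TRHR with calcium dye readout; series mostly up to about 58 µM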). In short, it runs like this:
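Cells: TRHR-Hek293, seeded and incubated 18 h. Dye loading: 2 h at 37 °C. Compound added from DMSO stock by pin tool. Read-out: kinetic calcium fluorescence over 3 min.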

Test [12] in a line: Human pregnane X receptor (PXR) small molecule agonists, qHTS cell viability counter screen (AID 1346977). Note: nearly all actives have a fitted effect of over 50% in size. Note: potency is the fitted concentration of half-maximal effect. In short, it runs like this:
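Cytotoxicity counter screen run in the same wells as the PXR luciferase assay, using PXR-Luc HepG2 cells in charcoal-stripped serum medium. Viability: CellTiter-Fluor fluorescence after 24hr compound treatment.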

Test [13] deals with Androgen receptor (Homo sapiens) (UniProt P10275). Briefly: qHTS assay to identify small molecule agonists of the androgen receptor (AR) signaling pathway in the presence of an antagonist (AID 1259381; calls by dose curve; note: nearly all actives have a fitted effect of over 15% in size). In short, it runs like this:
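Agonist-mode confirmation run against 3.0 uM final nilutamide: compounds titrated at 15 concentrations onto MDA-kb2 MMTV-luciferase reporter cells. Luminescence measured with ONE-Glo following 16 hr incubation, 37C, 0% CO2.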

Test [14] can be described thus: qHTS assay to identify small molecule agonists of the estrogen receptor alpha (ER-alpha) signaling pathway in the presence of an antagonist - cell viability counter screen (AID 1259386). Note: series mostly up to about 92 µM; nearly all actives have a fitted effect of over 30% in size. In short, it runs like this: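 Compounds tested at 15 concentrations for 22 h at 37C alongside 10.0nM (final) ICI-182,780 antagonist, in VM7Luc4E2 cells grown in phenol red-free, charcoal-stripped medium. Viability read by CellTiter-Fluor fluorescence after 1 h reagent incubation.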

Test [15] concerns the target Progesterone receptor (Homo sapiens) (UniProt P06401). In words: qHTS assay to identify small molecule agonists of the progesterone receptor (PR) signaling pathway (AID 1346784; calls by dose curve; note: nearly all actives have a fitted effect of over 30% in size). In short, it runs like this: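 Cells (PR-UAS-bla HEK 293T, GripTite) were plated in assay medium containing 2% charcoal-stripped FBS and incubated 6 hr. Test compounds in DMSO were added for 16 hr at 37C. FRET substrate was then loaded for 2 hr at room temperature before fluorescence reading.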

For test [16] the target is unchanged. In words: qHTS assay to identify small molecule antagonists of the progesterone receptor (PR) signaling pathway (AID 1346795; active = well fitted inhibition curve with a large enough effect in the signal ratio in the repeat runs, not every such curve was filed as active; the % refers to the signal ratio; note: potency is the fitted concentration of half-maximal effect). In short, it runs like this:
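Antagonist mode: compounds tested against 1 nM (final) promegestone stimulation in HEK293T cells expressing PR-UAS-bla reporter, 16 hr at 37C, 5% CO2; beta-lactamase activity detected via B/G FRET substrate after 2 hr at room temperature.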

Test [17] can be described thus: qHTS assay to identify small molecule antagonists of the progesterone receptor (PR) signaling pathway - cell viability counter screen (AID 1346798). For activity change, negative = cytotoxicity: series mostly up to about 92 µM. Note: nearly all actives have a fitted effect of over 50% in size. Note: potency is the fitted concentration of half-maximal effect. In short, it runs like this:
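Counter screen for cytotoxicity: viability of PR-UAS-bla HEK293T cells was measured with CellTiter-Glo luminescence following 16 hr compound exposure in the presence of R5020.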

The nature of test [18]: qHTS assay to identify small molecule agonists of the estrogen receptor beta (ER-beta) signaling pathway - cell viability counter screen (AID 1259380). Note: nearly all actives have a fitted effect of over 30% in size. Note: potency is the fitted concentration of half-maximal effect. In short, it runs like this:
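Cell viability counter screen: CellTiter-Glo luminescence (30 min, room temperature) measured in the same wells as the beta-lactamase readout, after 16 hr compound exposure at 37C of ER-beta-bla HEK293T cells in 2% charcoal-stripped FBS medium.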

A number with no mark means an inactive call. Records with an inconclusive call do not appear. Calls of active or inactive are those of the source. Unless noted, calls come from the whole dose curve; as a rule, active = well fitted curve in the direction sought with a large enough effect in the repeat runs; inconclusive = weak or mixed curves; inactive = no such curve, though single readings can be large; an effect the other way counts as inactive or inconclusive.
% is set by controls: 0 for no effect and ±100 for the full control effect.

Sequence of Androgen receptor (Homo sapiens) (P10275 whole entry, looked up): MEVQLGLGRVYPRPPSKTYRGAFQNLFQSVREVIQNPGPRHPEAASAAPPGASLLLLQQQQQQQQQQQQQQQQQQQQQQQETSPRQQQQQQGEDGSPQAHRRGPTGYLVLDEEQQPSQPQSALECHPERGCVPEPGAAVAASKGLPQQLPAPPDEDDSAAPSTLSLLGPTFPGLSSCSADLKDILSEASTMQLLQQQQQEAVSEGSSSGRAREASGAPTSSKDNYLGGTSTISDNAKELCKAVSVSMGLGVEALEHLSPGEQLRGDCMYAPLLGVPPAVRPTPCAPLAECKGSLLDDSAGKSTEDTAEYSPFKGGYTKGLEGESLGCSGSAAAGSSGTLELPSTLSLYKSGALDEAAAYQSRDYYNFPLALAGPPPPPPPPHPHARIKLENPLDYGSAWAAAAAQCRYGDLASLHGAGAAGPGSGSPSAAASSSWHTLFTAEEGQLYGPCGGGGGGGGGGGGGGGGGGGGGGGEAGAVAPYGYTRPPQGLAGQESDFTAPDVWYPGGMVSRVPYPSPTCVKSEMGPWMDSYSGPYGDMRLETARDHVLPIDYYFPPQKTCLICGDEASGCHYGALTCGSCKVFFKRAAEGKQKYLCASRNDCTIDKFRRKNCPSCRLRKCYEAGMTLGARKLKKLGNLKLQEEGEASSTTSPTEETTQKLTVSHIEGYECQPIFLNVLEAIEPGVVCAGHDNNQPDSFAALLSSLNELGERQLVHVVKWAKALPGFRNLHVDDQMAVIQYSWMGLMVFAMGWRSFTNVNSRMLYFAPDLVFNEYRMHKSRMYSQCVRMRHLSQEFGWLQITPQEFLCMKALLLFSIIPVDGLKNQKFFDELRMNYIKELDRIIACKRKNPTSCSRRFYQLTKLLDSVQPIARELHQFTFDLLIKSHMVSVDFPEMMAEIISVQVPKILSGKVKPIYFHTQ
Sequence of Progesterone receptor (Homo sapiens) (P06401 whole entry, looked up): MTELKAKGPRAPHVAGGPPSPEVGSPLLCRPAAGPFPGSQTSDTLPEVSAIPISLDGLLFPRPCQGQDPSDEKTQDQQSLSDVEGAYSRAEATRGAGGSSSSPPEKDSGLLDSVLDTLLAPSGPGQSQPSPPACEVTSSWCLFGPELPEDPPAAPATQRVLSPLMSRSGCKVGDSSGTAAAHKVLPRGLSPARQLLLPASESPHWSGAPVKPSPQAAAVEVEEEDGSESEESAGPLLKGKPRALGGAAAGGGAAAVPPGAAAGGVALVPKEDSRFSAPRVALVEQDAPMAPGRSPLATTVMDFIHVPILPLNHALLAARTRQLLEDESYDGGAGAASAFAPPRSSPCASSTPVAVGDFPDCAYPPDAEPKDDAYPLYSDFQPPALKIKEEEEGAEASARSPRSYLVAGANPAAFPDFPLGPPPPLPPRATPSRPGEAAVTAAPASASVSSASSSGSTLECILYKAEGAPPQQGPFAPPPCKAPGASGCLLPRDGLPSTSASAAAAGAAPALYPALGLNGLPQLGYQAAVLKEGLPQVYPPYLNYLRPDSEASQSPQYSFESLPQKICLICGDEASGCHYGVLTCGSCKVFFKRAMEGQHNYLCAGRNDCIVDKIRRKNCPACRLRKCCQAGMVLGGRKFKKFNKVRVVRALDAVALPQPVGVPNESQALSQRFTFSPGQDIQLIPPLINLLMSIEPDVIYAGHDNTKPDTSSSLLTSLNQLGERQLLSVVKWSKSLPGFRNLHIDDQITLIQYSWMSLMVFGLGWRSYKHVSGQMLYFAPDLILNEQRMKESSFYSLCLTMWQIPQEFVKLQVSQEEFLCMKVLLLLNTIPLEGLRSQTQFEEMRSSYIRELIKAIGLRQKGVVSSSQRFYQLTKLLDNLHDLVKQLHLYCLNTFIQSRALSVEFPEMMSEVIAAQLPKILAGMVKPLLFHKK
Sequence of Thyrotropin-releasing hormone receptor (Homo sapiens) (P34981 whole entry, looked up): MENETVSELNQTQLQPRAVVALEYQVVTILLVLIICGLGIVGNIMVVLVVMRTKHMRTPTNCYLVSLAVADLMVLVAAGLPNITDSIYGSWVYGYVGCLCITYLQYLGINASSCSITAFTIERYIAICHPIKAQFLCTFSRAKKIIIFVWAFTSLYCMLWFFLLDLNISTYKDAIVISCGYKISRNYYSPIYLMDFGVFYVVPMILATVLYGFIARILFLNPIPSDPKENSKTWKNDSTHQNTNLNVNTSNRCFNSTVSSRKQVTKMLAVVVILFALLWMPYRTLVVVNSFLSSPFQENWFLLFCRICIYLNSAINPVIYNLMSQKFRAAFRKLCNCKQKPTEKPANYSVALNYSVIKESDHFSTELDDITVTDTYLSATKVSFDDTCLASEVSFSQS
Sequence of Estrogen receptor (Homo sapiens) (P03372 whole entry, looked up): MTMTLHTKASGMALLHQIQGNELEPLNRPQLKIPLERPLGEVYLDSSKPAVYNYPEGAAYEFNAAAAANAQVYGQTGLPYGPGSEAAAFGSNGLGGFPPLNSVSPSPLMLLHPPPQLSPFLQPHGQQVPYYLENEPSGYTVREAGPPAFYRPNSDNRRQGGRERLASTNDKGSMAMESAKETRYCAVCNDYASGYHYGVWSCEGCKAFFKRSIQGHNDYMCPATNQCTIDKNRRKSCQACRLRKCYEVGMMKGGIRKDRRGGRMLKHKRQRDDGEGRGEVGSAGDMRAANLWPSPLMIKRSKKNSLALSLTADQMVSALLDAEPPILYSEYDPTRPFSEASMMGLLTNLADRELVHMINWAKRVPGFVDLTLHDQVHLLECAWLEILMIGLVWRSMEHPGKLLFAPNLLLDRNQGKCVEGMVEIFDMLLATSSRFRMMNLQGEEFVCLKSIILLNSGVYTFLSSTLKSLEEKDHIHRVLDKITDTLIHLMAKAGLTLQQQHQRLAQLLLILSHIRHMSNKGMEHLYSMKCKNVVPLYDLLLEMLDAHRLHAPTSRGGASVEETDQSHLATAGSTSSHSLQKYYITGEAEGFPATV

`CCCCCCCCCCCCCOP(=O)(O)O`: the Potency entry in [1], in [2], in test [3], in [5], in [6] and in test [7] was “inactive” each time. In addition, the Potency entry in [8], in test [9], in test [10], in test [11] and in test [12] was “inactive” throughout. In addition, the compound was classed as inactive in test [4].
Take `Cc1ccc(N)cc1O`: the Potency entry in [1], in test [13], in [3], in test [8], in [10] and in test [11] was “inactive” each time. In addition, in [4], the outcome was inactive.
Consider `[O]=[Zr]`, for which the Potency entry in test [1], in test [2], in test [5], in test [14], in test [16] and in test [17] was “inactive” throughout. Further, the Potency result in [6], in [9], in [10], in [11] and in test [12] was “inactive” each time. Further, the call in test [4] and in test [15] was inactive.
As to `CO[Si](CCC1CCC2OC2C1)(OC)OC` (centres undefined), the Potency result in test [1], in [13], in test [2], in [3], in [5] and in [14] was “inactive” each time. The Potency result in [16], in test [17], in test [6], in test [7], in [9] and in test [10] was “inactive” each time. Further, the Potency result in [11] and in test [12] was “inactive” each time. Besides, the compound was called inactive in test [4] and in test [15].
For `CCCN(CCc1cccs1)[C@H]1CCc2c(O)cccc2C1`, the Potency result in test [1], in [13], in [2], in [3], in test [5] and in test [14] was “inactive” in each case. Also, the Potency result in test [17], in test [6], in test [9] and in [11] was “inactive” each time. For the same compound, the outcome in test [4] and in test [15] was inactive. Moreover, the Potency in test [16] is 29.8 µM (active).
As for `CCCCCCCCCCCCCCCCCO`, the activity change, negative = cytotoxicity in test [1] is 1.97% [at 19 µM]; in test [2] it was 3.37% [at 19 µM]; in [14], 2.39% [at 19 µM]; in test [17], -7.24% [at 18.9 µM]; in test [6], -18.8% [at 19 µM]; in test [8], -0.289% [at 15.8 µM]. In [12], the activity change, negative = cytotoxicity is 3.58% [at 19 µM]. Moreover, the activation in test [13] is -1.33% [at 19 µM]; in test [3] it was -1.67% [at 19 µM]; in test [9], -0.867% [at 15.8 µM]; in test [11] it was 0.0338% [at 11.8 µM]. In test [16], the activity change, negative = inhibition was 1.26% [at 18.9 µM]. The viability change, negative = cytotoxic in test [7] was -8.2% [at 15.8 µM].
As for `COc1ccc(C#N)cc1`, the Potency result in test [1], in [2], in test [3], in [5], in [14] and in test [16] was “inactive” throughout. Besides, the Potency result in test [6], in test [7], in test [8], in test [9], in [11] and in [12] was “inactive” in each case. Further, the result in [4] and in test [15] was inactive.
For `Cc1cccc(Br)c1`, the Potency result in [1], in test [5], in [14] and in test [9] was “inactive” each time. Further, the Potency in test [18] was 27.4 µM (active); in test [16] it was 10.9 µM (active); in test [17] it was 54.8 µM (active). Further, the outcome in test [4] and in test [15] was inactive.
Consider `CCN1CCN(c2cc(-c3ccc(F)cc3)c3c(n2)CCCCCC3)CC1`, for which the activity change, negative = cytotoxicity in test [1] is -1.28% [at 19 µM]; in [2] it was -0.898% [at 19 µM]; in test [14], -2.28% [at 19 µM]; in test [17] it was 1.1% [at 18.9 µM]; in test [6] it was 2.26% [at 19 µM]; in [8] it was -0.583% [at 15.8 µM]. Besides, the activity change, negative = cytotoxicity in [12] was 0.184% [at 19 µM]. For the same compound, the activation is -0.375% [at 19 µM] in test [13], -3.65% [at 19 µM] in test [15], -2.06% [at 15.8 µM] in [9] and 0.262% [at 11.8 µM] in test [11]. Moreover, the cAMP activity change in [4] is 2.43% [at 18.9 µM]. For the same compound, the activity change, negative = inhibition in test [16] is -13.2% [at 18.9 µM]. Moreover, the activity, negative = inhibition in [10] is 1.24% [at 10.5 µM].
Take `O=C(Nc1ccc(Cl)c(Cl)c1)c1cc(Cl)cc(Cl)c1O`: the Potency in test [1] is 6.86 µM (active); in [2] it was 19.3 µM (active); in [16], 4.86 µM (active); in test [7] it was 19.5 µM (active); in test [8], 6.92 µM (active); in [12], 4.86 µM (active). Further, in test [15], the call was inactive. In test [11], the Potency result was “inactive”.
Take `CC(=O)OC(OC(C)=O)c1ccc([N+](=O)[O-])o1`: the Potency is 62.2 µM (active) in test [1] and 49.4 µM (active) in [12]. Besides, in [4], the call was inactive.
Take `O=Nc1ccc(NO)cc1`: the Potency entry in test [18], in test [2], in [3], in test [14], in test [17] and in [6] was “inactive” each time. In addition, the Potency entry in test [8], in test [9], in test [10], in test [11] and in test [12] was “inactive” throughout. Moreover, the outcome in test [15] was inactive.
